The structures appear in SMILES notation. This is part of a sample that, as a whole, favours compounds with a hit. Of some 83,000 tested, about 20% had one in any assay.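 Treatment: one concentration, 48 hours, 96-well format. Scoring: percent growth, with anything below 10 considered active.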 Values without a mark were called inactive. Active and inactive are the calls of the source.

Drawing on PubChem BioAssay (NCI), this text covers growth for 9 compounds.

Test systems include NCI-H23 lung; NCI-H226 lung; NCI-H322M lung; HOP-62 NSCLC; NCI-H460 lung; HOP-92 NSCLC; NCI-H522 lung; A549/ATCC NSCLC; 786-0 renal; COLO 205 colon; DU-145 prostate; K-562 leukemia; MALME-3M melanoma; RXF 393 renal; SF-295 CNS; SF-539 CNS; UACC-257 melanoma; M14 melanoma; MDA-MB-231 breast; SF-268 CNS.
Assay in all cases: NCI-60 one-dose screen, 48 h (100 = growth as untreated, 0 = no growth, -100 = all killed)
Holding throughout (settings): 10 µM

As for `CC1(C)S(=O)(=O)OCCOS1(=O)=O`, the growth with NCI-H23 lung was 103%; with NCI-H226 lung it was 102%; in the assay with NCI-H322M lung, 100%; with HOP-62 NSCLC, 98.4%; with NCI-H460 lung, 105%; in the assay on HOP-92 NSCLC, 83.8%. Moreover, the growth was 99.6% in the assay with NCI-H522 lung; 92% with A549/ATCC NSCLC; 102% in the assay on 786-0 renal; 116% in the assay with COLO 205 colon; 107% with DU-145 prostate; 100% with K-562 leukemia. In addition, the growth in the assay with MALME-3M melanoma was 94.5%; in the assay on RXF 393 renal it was 114%; with SF-295 CNS, 97.7%; with SF-539 CNS, 100%; in the assay with UACC-257 melanoma, 82.2%; in the assay with M14 melanoma it was 100%.

On to `O=C(c1ccc(O)cc1)c1ccc(O)cc1`, for which the growth with NCI-H23 lung is 106%; in the assay with NCI-H226 lung it was 98.1%; in the assay with NCI-H322M lung it was 95.3%; in the assay on HOP-62 NSCLC, 97.8%; with NCI-H460 lung, 108%; in the assay with HOP-92 NSCLC it was 98%. In addition, the growth with NCI-H522 lung is 95.8%; in the assay on A549/ATCC NSCLC, 96.9%; with 786-0 renal, 98.8%; in the assay with COLO 205 colon it was 108%; in the assay on DU-145 prostate, 110%; in the assay with K-562 leukemia, 102%. Besides, the growth is 125% in the assay on MDA-MB-231 breast; 113% in the assay on RXF 393 renal; 102% in the assay with SF-268 CNS; 102% in the assay with SF-295 CNS; 100% in the assay on SF-539 CNS; 96.2% with UACC-257 melanoma. Further, the growth in the assay on M14 melanoma was 98.7%.

As to `COC(=O)/C=C1\Sc2cc(F)ccc2NC1=O`, the growth with NCI-H23 lung was 95.7%; in the assay on NCI-H226 lung, 101%; in the assay with NCI-H322M lung, 100%; with HOP-62 NSCLC, 96.5%; with NCI-H460 lung, 112%; in the assay on HOP-92 NSCLC, 82.4%. Moreover, the growth is 107% in the assay with NCI-H522 lung; 95.7% in the assay on A549/ATCC NSCLC; 94.3% in the assay on 786-0 renal; 126% with DU-145 prostate; 91.2% in the assay with K-562 leukemia; 102% in the assay on MALME-3M melanoma. The growth in the assay with MDA-MB-231 breast was 107%; in the assay on SF-268 CNS, 110%; in the assay with SF-295 CNS, 118%; in the assay with SF-539 CNS, 104%; in the assay on UACC-257 melanoma, 91%; in the assay with M14 melanoma, 93.3%.

As for `O=c1cc(-c2ccccc2)oc2c1ccc1ccccc12`, the growth in the assay on NCI-H23 lung was 85.2%; with NCI-H226 lung, 86.3%; in the assay on NCI-H322M lung it was 96%; in the assay on HOP-62 NSCLC, 99.5%; with NCI-H460 lung, 97.1%; with HOP-92 NSCLC, 50.5%. In addition, the growth in the assay on NCI-H522 lung is 79.3%; in the assay with A549/ATCC NSCLC, 73.6%; in the assay on 786-0 renal, 99.4%; in the assay with DU-145 prostate, 102%; with K-562 leukemia, 102%; in the assay on MALME-3M melanoma it was 146%. Further, the growth with MDA-MB-231 breast was 88.4%; in the assay on RXF 393 renal it was 90.8%; in the assay on SF-268 CNS, 101%; in the assay with SF-295 CNS, 98%; with SF-539 CNS, 81.2%; with UACC-257 melanoma, 97.3%. The growth in the assay on M14 melanoma is 98.9%.

As for `COc1ccc2c(c1)CCc1c-2n[nH]c1-c1[nH]nc2c1CCc1cc(OC)ccc1-2`, the growth in the assay with NCI-H23 lung is 75.4%; with NCI-H226 lung it was 82.7%; in the assay on NCI-H322M lung, 90.5%; in the assay on HOP-62 NSCLC, 66%; in the assay on NCI-H460 lung, 53.5%; with HOP-92 NSCLC, 84.6%. For the same compound, the growth with NCI-H522 lung was 34%; in the assay with A549/ATCC NSCLC, 79%; in the assay with 786-0 renal, 64.7%; with DU-145 prostate, 86.2%; in the assay on K-562 leukemia it was 20.8%; in the assay on MALME-3M melanoma, 46.6%. In addition, the growth was 54.3% in the assay with RXF 393 renal; 86.2% in the assay on SF-268 CNS; 29.6% in the assay on SF-295 CNS; 31.8% with SF-539 CNS; 82.5% in the assay on UACC-257 melanoma; 36.1% in the assay on M14 melanoma.

With `O=C(CC(=O)c1ccccc1O)c1ccccc1`, the growth in the assay with NCI-H23 lung was 80.8%; with NCI-H226 lung, 88.6%; in the assay on NCI-H322M lung it was 103%; with HOP-62 NSCLC, 77.2%; with NCI-H460 lung it was 88.8%; with HOP-92 NSCLC it was 100%. The growth in the assay on NCI-H522 lung is 83.1%; in the assay with A549/ATCC NSCLC, 89.8%; in the assay on 786-0 renal, 89.5%; in the assay on COLO 205 colon it was 101%; in the assay on DU-145 prostate, 91.8%; in the assay with MALME-3M melanoma, 115%. Further, the growth in the assay with MDA-MB-231 breast is 91.1%; in the assay on RXF 393 renal it was 103%; with SF-268 CNS, 90.7%; in the assay with SF-295 CNS it was 89.5%; in the assay on SF-539 CNS, 95.5%; in the assay with UACC-257 melanoma, 95.7%. For the same compound, the growth with M14 melanoma was 97.4%.

Take `CCOC(=O)c1[nH]c(C)c(C(C)=O)c1C`: the growth in the assay on NCI-H23 lung was 94.2%; in the assay with NCI-H226 lung it was 103%; in the assay on NCI-H322M lung, 101%; in the assay on HOP-62 NSCLC it was 89.7%; in the assay on NCI-H460 lung, 103%; in the assay with HOP-92 NSCLC, 51%. For the same compound, the growth with NCI-H522 lung was 83.8%; in the assay on A549/ATCC NSCLC, 105%; in the assay on 786-0 renal, 83.5%; with DU-145 prostate, 93.7%; in the assay with K-562 leukemia it was 87.3%; in the assay with MALME-3M melanoma it was 95.7%. Moreover, the growth with MDA-MB-231 breast is 96.6%; with RXF 393 renal, 97.3%; in the assay on SF-268 CNS, 93.5%; in the assay on SF-295 CNS, 92.6%; in the assay on SF-539 CNS, 92.6%; in the assay on UACC-257 melanoma, 98.3%.

With `CC1(c2ccccc2)NC(=O)NC1=O` (configuration not stated), the growth in the assay on NCI-H23 lung was 116%; with NCI-H226 lung it was 98.3%; with NCI-H322M lung, 97.2%; in the assay with HOP-62 NSCLC, 111%; in the assay with NCI-H460 lung, 118%; in the assay with HOP-92 NSCLC, 100%. Moreover, the growth in the assay with NCI-H522 lung was 99.4%; in the assay on A549/ATCC NSCLC, 96.5%; in the assay on COLO 205 colon, 130%; with DU-145 prostate it was 125%; with K-562 leukemia it was 103%; in the assay on MALME-3M melanoma, 113%. Moreover, the growth was 111% in the assay on MDA-MB-231 breast; 110% with RXF 393 renal; 106% in the assay with SF-268 CNS; 119% in the assay on SF-295 CNS; 117% in the assay on SF-539 CNS; 84.5% in the assay on UACC-257 melanoma. Moreover, the growth with M14 melanoma is 121%.

`Oc1ccc(N=Nc2ccc(Br)cc2)c(O)c1`: the growth was 19.6% with NCI-H23 lung; 83.6% with NCI-H226 lung; 67% in the assay on NCI-H322M lung; 27.5% with HOP-62 NSCLC; 8.13% (active) in the assay with NCI-H460 lung; 64.3% in the assay with HOP-92 NSCLC. Moreover, the growth with NCI-H522 lung was -32.1% (active); with A549/ATCC NSCLC, 12.5%; in the assay with 786-0 renal it was 15.6%; in the assay on DU-145 prostate it was -11.8% (active); in the assay on K-562 leukemia, 6.18% (active); in the assay with MALME-3M melanoma it was 36.2%. The growth with MDA-MB-231 breast was 41.9%; in the assay on RXF 393 renal, -58.3% (active); in the assay with SF-268 CNS, 30.8%; in the assay on SF-295 CNS it was 15.4%; with SF-539 CNS, -18.6% (active); in the assay on UACC-257 melanoma, 20.6%. For the same compound, in the assay on M14 melanoma, the growth is -19.2% (active).
